# Data reported in PubChem BioAssay.
# For part of these data: Potency and affinity values are given separately. Active and inactive are the calls of the source.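 The calls were made as follows, unless noted: active = primary screen hit whose calcium fluorescence ratio, in both repeats, exceeds the weak agonist control mean by 3 SD; inactive = the rest.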
# Key:
# [1] = system: TRPC4 beta (transient receptor potential cation channel C4), mouse; assay: TRPC4 cation channel opening, retest – cell-based, Fluo4 calcium, HEK293 TRPC4beta/mu-opioid, duplicates, 10 µM, confirmation (AID 2426;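 active = fluorescence ratio normalized to control raised more than 50% in primary screen plus both repeat runs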;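 as to activation: percent rise of integrated ratio over buffer wells lacking compound which define 0%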); conditions: Fluo4 calcium fluorescence, at 10 µM; hits give high values
# [2] = system: transient receptor potential cation channel C4 beta (TRPC4), mouse; assay: TRPC4 cation channel opening, second retest – cell-based, second round, Fluo4, HEK293 TRPC4beta/mu-opioid, 1 µM, confirmation (AID 2461;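 active = primary screen active and over 50% activation in each of two duplicate runs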;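 as to activation: 0% = wells without test compound as baseline of integrated fluorescence ratio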); conditions: Fluo4 calcium fluorescence, at 1 µM; hits give high values
# [3] = system: TRPC4 (transient receptor potential cation channel C4 beta), mouse; assay: potentiation of DAMGO EC20 TRPC4 response – cell-based, second round, Fluo-4, HEK293 TRPC4beta/mu-opioid, 1 µM, confirmation (AID 2554;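 active = primary screen hit whose fluorescence ratio, in both repeats, exceeds the weak agonist control mean by 3 SD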); conditions: DAMGO EC20, Fluo-4 calcium flux, at 1 µM; hits give high values
# [4] = system: TRPC4 beta (transient receptor potential cation channel C4), mouse; assay: potentiation of DAMGO EC20 TRPC4 response – cell-based, Fluo-4, HEK293 TRPC4beta/mu-opioid, confirmation (AID 2555); conditions: DAMGO EC20, Fluo-4 calcium flux, at 10 µM; hits give high values
# [5] = biological target: Short transient receptor potential channel 4 (Mus musculus) (UniProt Q9QUQ5); assay: blockers of DAMGO-evoked TRPC4 calcium flux – cell-based, Fluo4, HEK293 TRPC4beta/mu-opioid, confirmation (AID 2636;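 active = calcium signal cut by more than 3 SD below the full-agonist control yet still positive, in both repeats and the earlier primary screen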); conditions: at 10 µM; hits give high values
# [6] = biological target: Short transient receptor potential channel 4 (Mus musculus) (UniProt Q9QUQ5); assay: blockers of DAMGO-evoked TRPC4 calcium flux – cell-based, second round, Fluo4, HEK293 TRPC4beta/mu-opioid, 1 µM, confirmation (AID 2637;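 active = calcium signal ratio cut to more than 3 SD under the fully stimulated control mean yet still positive, in both repeats and the primary screen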); conditions: at 1 µM; hits give high values
# [7] = biological target: Short transient receptor potential channel 4 (Mus musculus) (UniProt Q9QUQ5); assay: potentiation of DAMGO-evoked TRPC4 calcium signal – cell-based, HEK293 TRPC4/mu-opioid, Fluo-4 calcium, EC20 DAMGO, dose response (AID 434941;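 active = earlier screen potentiator hit that boosts the TRPC4 ion channel at some dose, with a dose response; inactive = no potentiation, no dose response, or not a prior hit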;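 also: calcium entry triggered by an EC20 dose of DAMGO at the co-expressed mu-opioid receptor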)
# [8] = biological target: Short transient receptor potential channel 4 (Mus musculus) (UniProt Q9QUQ5); assay: block of DAMGO-driven TRPC4 calcium entry – cell-based, HEK293 TRPC4/mu-opioid, Fluo-4 calcium, dose response (AID 434942;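 active = primary screen inhibitor hit that blocks the TRPC4 channel at some tested dose, yielding a dose curve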)
# [9] = biological target: Short transient receptor potential channel 6 (Mus musculus) (UniProt Q61143); assay: TRPC6 blockade by TRPC4 inhibitor hits – cell-based, HEK293, membrane potential dye, duplicate, selectivity assay for TRPC4 inhibitor project, confirmation (AID 434948;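 active = active in primary screen and both duplicates, each dropping signal beyond three positive-control SD with fluorescence still positive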); conditions: HEK293 TRPC6, membrane potential dye fluorescence, at 10 µM, stimulated with maximal-effect acetylcholine; hits give high values
# [10] = biological target: Short transient receptor potential channel 6 (Mus musculus) (UniProt Q61143); assay: TRPC6 opening by TRPC4 activator hits – cell-based, HEK293, membrane potential dye, duplicate, selectivity assay for TRPC4 activator project, confirmation (AID 434950;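 active = membrane potential signal rise above negative control mean plus 3 SD in both duplicates, also active in the earlier TRPC4 screen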;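 as to activation: 0% = buffer only wells and 100% = acetylcholine maximal-effect wells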); conditions: HEK293 TRPC6, membrane potential fluorescence, at 10 µM; activation: hits give high values; outcome: activation
# [11] = biological target: Short transient receptor potential channel 6 (Mus musculus) (UniProt Q61143); assay: positive modulators of mouse TRPC6 channel – HEK293 cells, membrane potential dye, duplicate, selectivity assay for TRPC4 potentiator project, confirmation (AID 434952;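 active = compound raising the membrane signal above positive-control mean plus 3 SD in both repeats, and a primary screen hit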); conditions: HEK293 TRPC6, membrane potential dye fluorescence, at 10 µM, maximal acetylcholine added after compound; hits give high values
# [12] = biological target: Short transient receptor potential channel 4 (Mus musculus) (UniProt Q9QUQ5); assay: calcium flux activators in TRPC4/5HT1a cells, counter-screen for TRPC4 activator project, cell-based, second counter screen, HEK293 TRPC4/5HT1a, Fluo-4 (AID 434977;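 active = calcium signal rise above buffer-control mean plus 5 SD in both duplicates, and also a hit in the primary screen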;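 as to activation: plate controls were assay buffer for no effect and maximal serotonin response for full effect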); conditions: Fluo-4 calcium flux, at 10 µM; hits give high values
# [13] = serotonin-gated TRPC4 signal block – cell-based, second counter screen, HEK293 TRPC4/5HT1a, Fluo-4, counter-screen for TRPC4 inhibitor project, confirmation (AID 434978;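 active = primary screen active whose calcium signal fell more than 3 SD beyond the full-serotonin control mean in both duplicate plates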;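 also: serotonin given first at submaximal then at maximal dose after compound preincubation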); conditions: Fluo-4 calcium flux, at 10 µM, serotonin added to trigger calcium flux; hits give high values
# [14] = system: TRPC4 (mouse), co-expressed with 5HT1a in HEK293; assay: enhancement of serotonin-evoked TRPC4 response – cell-based, second counter screen, HEK293 TRPC4/5HT1a, Fluo-4, counter-screen for TRPC4 potentiator project, confirmation (AID 434979;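 active = signal rise over 3 SD above mean of control wells given weak agonist, in both repeats and first screen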); conditions: Fluo-4 calcium flux, at 10 µM, serotonin added at its EC20 dose; hits give high values
# [15] = nonspecific calcium rise without TRPC4 – cell-based, HEK293 mu-opioid receptor line, counter-screen for TRPC4 activator project, confirmation (AID 449723;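 active = hit in primary screen, with calcium signal over 5 SD above buffer well mean in both duplicates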;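 also: counter screen cells carry the mu-opioid receptor alone and lack TRPC4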); conditions: HEK293 mu-opioid cells, Fluo-4 calcium fluorescence, at 10 µM; hits give high values
# [16] = nonspecific potentiation of DAMGO calcium response – cell-based, HEK293 mu-opioid receptor line, counter-screen for TRPC4 allosteric potentiator project, confirmation (AID 449724;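 active = calcium signal rise more than 3 SD above the low-dose agonist control mean, in both duplicate plates and the primary screen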); conditions: HEK293 mu-opioid receptor cells, Fluo-4 calcium flux, at 10 µM, compound added before EC20 DAMGO stimulus; hits give high values
# Sequence of Short transient receptor potential channel 6 (Mus musculus) (Q61143 whole entry, looked up): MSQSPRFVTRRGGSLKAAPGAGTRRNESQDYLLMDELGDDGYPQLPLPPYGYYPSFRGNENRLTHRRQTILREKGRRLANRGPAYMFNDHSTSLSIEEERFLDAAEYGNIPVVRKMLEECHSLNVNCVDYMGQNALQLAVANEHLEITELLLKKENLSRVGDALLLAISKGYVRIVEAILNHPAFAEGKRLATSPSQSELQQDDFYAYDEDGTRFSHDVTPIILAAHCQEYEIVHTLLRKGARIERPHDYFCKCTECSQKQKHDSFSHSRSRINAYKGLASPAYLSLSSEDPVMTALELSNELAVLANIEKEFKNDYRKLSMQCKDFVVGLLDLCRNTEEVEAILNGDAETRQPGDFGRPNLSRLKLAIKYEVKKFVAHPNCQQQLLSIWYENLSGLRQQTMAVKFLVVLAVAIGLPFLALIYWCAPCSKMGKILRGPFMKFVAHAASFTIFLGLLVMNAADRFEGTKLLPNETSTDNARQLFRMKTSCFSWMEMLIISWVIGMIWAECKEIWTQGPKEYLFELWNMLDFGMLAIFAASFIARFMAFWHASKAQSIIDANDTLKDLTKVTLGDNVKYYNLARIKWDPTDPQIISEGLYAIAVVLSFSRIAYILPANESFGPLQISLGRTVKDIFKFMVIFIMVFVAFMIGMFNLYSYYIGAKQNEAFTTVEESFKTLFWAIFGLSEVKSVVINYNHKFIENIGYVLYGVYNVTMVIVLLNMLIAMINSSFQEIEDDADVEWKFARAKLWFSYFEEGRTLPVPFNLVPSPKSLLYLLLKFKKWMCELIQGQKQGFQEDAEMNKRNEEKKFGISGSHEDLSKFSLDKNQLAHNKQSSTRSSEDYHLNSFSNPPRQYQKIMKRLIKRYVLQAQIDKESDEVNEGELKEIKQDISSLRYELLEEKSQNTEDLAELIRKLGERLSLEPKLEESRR
# Sequence of Short transient receptor potential channel 4 (Mus musculus) (Q9QUQ5 whole entry, looked up): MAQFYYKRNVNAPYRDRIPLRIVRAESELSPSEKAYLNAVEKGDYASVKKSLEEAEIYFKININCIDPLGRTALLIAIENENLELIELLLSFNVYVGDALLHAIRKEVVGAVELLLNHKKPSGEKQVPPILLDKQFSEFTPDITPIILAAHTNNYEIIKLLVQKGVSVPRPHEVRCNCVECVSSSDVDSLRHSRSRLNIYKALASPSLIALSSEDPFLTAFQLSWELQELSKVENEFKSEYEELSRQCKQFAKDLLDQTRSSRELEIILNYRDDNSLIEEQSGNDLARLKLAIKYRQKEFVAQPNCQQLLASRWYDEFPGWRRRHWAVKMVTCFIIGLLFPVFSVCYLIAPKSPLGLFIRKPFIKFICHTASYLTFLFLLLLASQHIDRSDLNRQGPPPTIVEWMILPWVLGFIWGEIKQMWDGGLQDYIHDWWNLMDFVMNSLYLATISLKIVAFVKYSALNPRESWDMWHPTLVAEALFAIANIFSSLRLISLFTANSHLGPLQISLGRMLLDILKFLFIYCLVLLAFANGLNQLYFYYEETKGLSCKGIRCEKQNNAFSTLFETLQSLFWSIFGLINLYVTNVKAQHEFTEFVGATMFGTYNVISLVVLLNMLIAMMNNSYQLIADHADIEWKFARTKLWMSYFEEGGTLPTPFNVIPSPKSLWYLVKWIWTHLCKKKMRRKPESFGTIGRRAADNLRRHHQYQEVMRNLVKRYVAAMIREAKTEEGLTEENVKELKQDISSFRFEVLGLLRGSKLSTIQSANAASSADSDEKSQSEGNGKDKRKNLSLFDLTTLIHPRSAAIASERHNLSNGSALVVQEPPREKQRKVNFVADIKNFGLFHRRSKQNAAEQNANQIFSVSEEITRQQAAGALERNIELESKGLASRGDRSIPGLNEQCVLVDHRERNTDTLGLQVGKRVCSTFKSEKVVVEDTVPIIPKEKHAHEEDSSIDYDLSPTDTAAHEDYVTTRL
structure (smiles),measurement,setting,value
COc1cccc(C(=O)NC2CCCN(C3Cc4ccccc4C3)C2)c1OC (stereo not given),activation,[1],132% (active)
same,outcome,[2],inactive
same,outcome,[3],inactive
same,outcome,[4],inactive
same,outcome,[5],inactive
same,outcome,[6],inactive
same,outcome,[7],inactive
same,outcome,[8],inactive
same,outcome,[9],inactive
same,activation,[10],57.5% (active)
same,outcome,[11],inactive
same,activation,[12],82.8% (active)
same,outcome,[13],inactive
same,outcome,[14],inactive
same,outcome,[15],inactive
same,outcome,[16],inactive
COCCCn1c(N)c(-c2nc3ccccc3n2C)c2nc3ccccc3nc21,outcome,[1],inactive
same,outcome,[2],inactive
same,outcome,[3],inactive
same,outcome,[4],inactive
same,outcome,[5],inactive
same,outcome,[6],inactive
same,outcome,[7],inactive
same,outcome,[8],inactive
same,outcome,[9],inactive
same,activation,[10],137% (active)
same,outcome,[11],inactive
same,activation,[12],27.5% (active)
same,outcome,[13],inactive
same,outcome,[14],inactive
same,activation,[15],16.7% (active)
same,outcome,[16],inactive
O=C(NCc1ccccc1)C1=C[C@@H](C2CCCCC2)C[C@@H](OCc2ccc(CO)cc2)O1,activation,[1],183% (active)
same,outcome,[2],inactive
same,outcome,[3],inactive
same,outcome,[4],inactive
same,outcome,[5],inactive
same,outcome,[6],inactive
same,outcome,[7],inactive
same,outcome,[8],inactive
same,outcome,[9],inactive
same,activation,[10],30.5% (active)
same,outcome,[11],inactive
same,activation,[12],112% (active)
same,outcome,[13],inactive
same,outcome,[14],inactive
same,outcome,[15],inactive
same,outcome,[16],inactive
O=c1c(Cc2ccc(F)cc2)c(O)ccn1CCc1cnc[nH]1,activation,[1],112% (active)
same,outcome,[2],inactive
same,outcome,[3],inactive
same,outcome,[4],inactive
same,outcome,[5],inactive
same,outcome,[6],inactive
same,outcome,[7],inactive
same,outcome,[8],inactive
same,outcome,[9],inactive
same,outcome,[10],inactive
same,outcome,[11],inactive
same,activation,[12],29% (active)
same,outcome,[13],inactive
same,outcome,[14],inactive
same,outcome,[15],inactive
same,outcome,[16],inactive
COC(=O)C1CCN(Cc2cn(-c3ccccc3)nc2-c2ccc3c(c2)OCO3)CC1,outcome,[1],inactive
same,outcome,[2],inactive
same,outcome,[3],inactive
same,outcome,[4],inactive
same,outcome,[5],inactive
same,outcome,[6],inactive
same,outcome,[7],inactive
same,outcome,[8],inactive
same,outcome,[9],inactive
same,activation,[10],45% (active)
same,outcome,[11],inactive
same,outcome,[12],inactive
same,outcome,[13],inactive
same,outcome,[14],inactive
same,outcome,[15],inactive
same,outcome,[16],inactive
Cc1ccc(NC(=O)CNCC(c2ccccc2)N(C)C)cc1F (stereo not given),activation,[1],95% (active)
same,outcome,[2],inactive
same,outcome,[3],inactive
same,outcome,[4],inactive
same,outcome,[5],inactive
same,outcome,[6],inactive
same,outcome,[7],inactive
same,outcome,[8],inactive
same,outcome,[9],inactive
same,activation,[10],44% (active)
same,outcome,[11],inactive
same,outcome,[12],inactive
same,outcome,[13],inactive
same,outcome,[14],inactive
same,outcome,[15],inactive
same,outcome,[16],inactive
O=C(O)c1ccc(-c2ccc(/C=N/Nc3ccc([N+](=O)[O-])cc3)o2)cc1,activation,[1],120% (active)
same,outcome,[2],inactive
same,outcome,[3],inactive
same,potentiation,[4],11% (active)
same,outcome,[5],inactive
same,outcome,[6],inactive
same,outcome,[7],inactive
same,outcome,[8],inactive
same,outcome,[9],inactive
same,activation,[10],442% (active)
same,outcome,[11],inactive
same,activation,[12],111% (active)
same,outcome,[13],inactive
same,outcome,[14],inactive
same,activation,[15],106% (active)
same,outcome,[16],inactive
O=C(NC(=S)NNC(=O)c1cccs1)c1ccc(Br)o1,activation,[1],202% (active)
same,outcome,[2],inactive
same,outcome,[3],inactive
same,outcome,[4],inactive
same,outcome,[5],inactive
same,outcome,[6],inactive
same,outcome,[7],inactive
same,outcome,[8],inactive
same,outcome,[9],inactive
same,outcome,[10],inactive
same,outcome,[11],inactive
same,activation,[12],117% (active)
same,outcome,[13],inactive
same,outcome,[14],inactive
same,activation,[15],28.6% (active)
same,outcome,[16],inactive
Cc1cc(N2CCN(C)CC2)ccc1NC(=O)c1ccc(-c2ccc(Cl)cc2)o1,outcome,[1],inactive
same,outcome,[2],inactive
same,outcome,[3],inactive
same,outcome,[4],inactive
same,outcome,[5],inactive
same,outcome,[6],inactive
same,outcome,[7],inactive
same,outcome,[8],inactive
same,outcome,[9],inactive
same,outcome,[10],inactive
same,outcome,[11],inactive
same,outcome,[12],inactive
same,outcome,[13],inactive
same,outcome,[14],inactive
same,outcome,[15],inactive
same,outcome,[16],inactive
CCOC(=O)C1(Cc2ccccc2)CCN(Cc2cccn2-c2cccnc2)CC1,activation,[1],55% (active)
same,outcome,[2],inactive
same,outcome,[3],inactive
same,outcome,[4],inactive
same,outcome,[5],inactive
same,outcome,[6],inactive
same,outcome,[7],inactive
same,outcome,[8],inactive
same,outcome,[9],inactive
same,activation,[10],89% (active)
same,outcome,[11],inactive
same,outcome,[12],inactive
same,outcome,[13],inactive
same,outcome,[14],inactive
same,outcome,[15],inactive
same,outcome,[16],inactive
Cn1c(N2CCN(C(=O)Nc3ccc(F)cc3)CC2)nc2ccccc21,activation,[1],51% (active)
same,outcome,[2],inactive
same,outcome,[3],inactive
same,outcome,[4],inactive
same,outcome,[5],inactive
same,outcome,[6],inactive
same,outcome,[7],inactive
same,outcome,[8],inactive
same,outcome,[9],inactive
same,outcome,[10],inactive
same,outcome,[11],inactive
same,activation,[12],22.1% (active)
same,outcome,[13],inactive
same,outcome,[14],inactive
same,outcome,[15],inactive
same,outcome,[16],inactive
COc1ccc(C(=O)NNC(=S)NC(=O)c2cccs2)cc1,outcome,[1],inactive
same,outcome,[2],inactive
same,outcome,[3],inactive
same,outcome,[4],inactive
same,outcome,[5],inactive
same,outcome,[6],inactive
same,outcome,[7],inactive
same,outcome,[8],inactive
same,outcome,[9],inactive
same,activation,[10],41.5% (active)
same,outcome,[11],inactive
same,activation,[12],42.7% (active)
same,outcome,[13],inactive
same,outcome,[14],inactive
same,outcome,[15],inactive
same,outcome,[16],inactive
CCC(=O)N1CCc2cc(Br)cc(S(=O)(=O)NCCCN(CC)Cc3ccccc3)c21,activation,[1],126% (active)
same,activation,[2],153% (active)
same,outcome,[3],inactive
same,outcome,[4],inactive
same,outcome,[5],inactive
same,outcome,[6],inactive
same,outcome,[7],inactive
same,outcome,[8],inactive
same,outcome,[9],inactive
same,outcome,[10],inactive
same,outcome,[11],inactive
same,activation,[12],55.5% (active)
same,outcome,[13],inactive
same,outcome,[14],inactive
same,outcome,[15],inactive
same,outcome,[16],inactive
COC(=O)NCC(c1ccc2c(c1)OCO2)N1CCN(c2ccccc2)CC1 (stereo not given),activation,[1],201% (active)
same,activation,[2],99% (active)
same,outcome,[3],inactive
same,outcome,[4],inactive
same,outcome,[5],inactive
same,outcome,[6],inactive
same,outcome,[7],inactive
same,outcome,[8],inactive
same,outcome,[9],inactive
same,activation,[10],33% (active)
same,outcome,[11],inactive
same,outcome,[12],inactive
same,outcome,[13],inactive
same,outcome,[14],inactive
same,outcome,[15],inactive
same,outcome,[16],inactive
COc1ccc(-c2nn(-c3ccccc3C)cc2CNC(C)c2cn(C)nc2C)cc1F (stereo not given),activation,[1],206% (active)
same,activation,[2],74% (active)
same,outcome,[3],inactive
same,outcome,[4],inactive
same,outcome,[5],inactive
same,outcome,[6],inactive
same,outcome,[7],inactive
same,outcome,[8],inactive
same,outcome,[9],inactive
same,activation,[10],31% (active)
same,outcome,[11],inactive
same,outcome,[12],inactive
same,outcome,[13],inactive
same,outcome,[14],inactive
same,outcome,[15],inactive
same,outcome,[16],inactive
